Measurements from PubChem BioAssay (NCI).
Compounds without any hit were thinned out: in the full panel of roughly 83,000, 20% have a hit.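 Interpretation: 100, growth as untreated; towards 0, rising growth inhibition; 0, no net growth; 0 to -100, cell death. Compounds scoring below 10 were considered active.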 A number with no mark means an inactive call. Active and inactive are the calls of the source.

Each molecule was assayed on LOX IMVI melanoma (assay: NCI-60 one-dose screen, 48 h (100 = growth as untreated, 0 = no growth, -100 = all killed)). Settings: 10 µM.

Row | SMILES | growth
1 | COc1ccc(-c2nn(-c3cccc(NC(=O)Nc4cccc(C(F)(F)F)c4)c3)cc2-c2ccncc2)cc1Cl | 22.6%
2 | COc1ccc(-c2nn(-c3cccc(NC(=O)c4ccc(Cl)c(Cl)c4)c3)cc2-c2ccncc2)cc1Cl | 91.2%
3 | Cc1c(Cl)cccc1NC(=O)c1sc2nc3c(cc2c1N)C(=O)CCC3 | 33.3%
4 | COc1cc(/C=C/C(=O)c2ccc(Cl)cc2)ccc1OS(=O)(=O)c1ccc(C)cc1 | 2.55% (active)
5 | O=C(N/N=C/c1cc2ccccc2c2ccccc12)c1cc(O)c(O)c(O)c1 | 47.2%
6 | COc1ccc(-c2nn(-c3cccc(NC(=O)c4ccc(N5CCOCC5)c(C(F)(F)F)c4)c3)cc2-c2ccncc2)cc1Cl | 74.2%
7 | COc1ccc(-c2cc(/C=C/C(=O)c3cc(OC)c(OC)c(OC)c3)[nH]n2)cc1OC | -79% (active)
8 | CC1=C(N2CCOCC2)C(N2CCOCC2)=C(C)C(=O)C1=O | 101%
9 | Cc1ccc(C)c(C(O)(c2cc(C)ccc2C)C2(O)CCCCC2)c1 | 86.6%
10 | COc1ccc(-c2nn(-c3cccc(NC(=O)c4ccc5c(c4)OCCO5)c3)cc2-c2ccncc2)cc1Cl | 29.9%
11 | Cc1ncc(-c2ccoc2)c(NC2CCCCCC2)n1 | 96.9%
12 | O=S(=O)(NCCNc1nccc(-c2c(-c3ccc(F)cc3)nc3sccn23)n1)c1ccc2ccccc2c1 | 71.3%
13 | COc1ccc2c(c1)nc(N)c1c3cccnc3cn21 | 35.1%
14 | O=C(Nc1cccc(-n2cc(-c3ccncc3)c(-c3ccc(O)c(Cl)c3)n2)c1)c1ccc(Cl)c(Cl)c1 | 53%
15 | CCN1CCCC1CNC(=O)c1ncc(-c2ccc(C(F)(F)F)cc2)c(NC2CCCCCC2)n1 (centres undefined) | 87.1%
16 | Clc1ccc(-c2cn(-c3ccccc3)c(-c3ccccc3)n2)c(Cl)c1 | -76.3% (active)
17 | CCCCCCCCCCCCCCCC(=O)OC1[C@@H](OC(=O)CCCCCCCCCCCCCCC)[C@@H](C(=O)N[C@@H](CCCCN)C(=O)OC)O[C@H]1n1cnc2c(=O)[nH]c(NC(=O)C(C)C)nc21 (some centres undefined) | 93.5%
18 | O=c1oc2cc(OS(=O)(=O)c3ccccc3)ccc2c2c1CCCCC2 | 63.8%
19 | O=C1Nc2ccccc2C1=NC1CCCCC1 | 87.5%
20 | O=C(Nc1cccc(-n2cc(-c3ccncc3)c(-c3ccc(O)c(Cl)c3)n2)c1)c1ccc(N2CCOCC2)c(C(F)(F)F)c1 | 21.1%
21 | O=C(Nc1ccc(OS(=O)(=O)c2ccccc2)cc1)C12CC3CC(CC(C3)C1)C2 | 40%
22 | O=C(Nc1cccc(-n2cc(-c3ccncc3)c(-c3ccc(O)c(Cl)c3)n2)c1)c1cc(C(F)(F)F)cc(C(F)(F)F)c1 | 37.1%
23 | CCCC#CCN(CC)CC | 102%
24 | Cc1ccc(S(=O)(=O)OCCN(CCOS(=O)(=O)c2ccc(C)cc2)c2c[nH]c(=O)[nH]c2=O)cc1 | 104%
25 | CCOC(=O)C(NC(=O)C(Cl)Cl)C(O)c1ccccc1 (centres undefined) | 99.9%

What follows are molecules tested on SK-MEL-28 melanoma in the same assay as above. Settings: 10 µM.

Row | SMILES | growth
26 | CCCCCCCNc1nc(C=O)ncc1-c1ccc(C(F)(F)F)cc1 | 104%
27 | CCCCCCN1CCN(Cc2ccc(N(CC)CC)cc2)C(=O)C1=O | 49.9%
28 | O=C(Nc1cccc(-n2cc(-c3ccncc3)c(-c3ccc(O)c(Cl)c3)n2)c1)Nc1ccc(Cl)c(Cl)c1 | -21.5% (active)
29 | S=C1SCC(c2ccccc2)S1 (centres undefined) | 103%
30 | COc1cccc(C(=O)Nc2ccc(CN3CCc4nc5cc(OC)c(OC)cc5cc43)cc2)c1 | 73.2%
31 | COc1ccc(-c2nn(-c3cccc(NC(=O)c4cc(C(F)(F)F)cc(C(F)(F)F)c4)c3)cc2-c2ccncc2)cc1Cl | 67.3%
32 | O=C(Nc1ccccc1)Nc1cccc(-n2cc(-c3ccncc3)c(-c3ccc(O)c(Cl)c3)n2)c1 | 43.6%
33 | N#CCCN1C/C(=C/c2ccc(Cl)cc2)C(=O)/C(=C/c2ccc(Cl)cc2)C1 | -61.4% (active)
34 | COc1ccc(-c2nn(-c3cccc(NC(=O)c4cccc(C(F)(F)F)c4)c3)cc2-c2ccncc2)cc1Cl | 40.6%
35 | COc1ccc([N+](=O)[O-])c(C(=O)O)c1 | 106%
36 | CN(C)CCN=c1nc2c(c(N)n1-c1ccccc1)c(=S)n(-c1ccccc1)c(=S)n2-c1ccccc1 | -100% (active)
37 | O=C(Nc1cccc(-n2cc(-c3ccncc3)c(-c3ccc(O)c(Cl)c3)n2)c1)c1cccc(C(F)(F)F)c1 | 43.9%
38 | COc1cccc(NC(=O)c2sc3nc4c(cc3c2N)C(O)CCC4)c1 (centres undefined) | 56%
39 | O=S(=O)(NCCCNc1nccc(-c2c(-c3ccc(F)cc3)nc3sccn23)n1)c1ccc2ccccc2c1 | 72.6%
40 | COc1ccc(-c2nn(-c3cccc(NC(=O)Nc4cccc(C(F)(F)F)c4)c3)cc2-c2ccncc2)cc1Cl | 15.6%
41 | COc1ccc(-c2nn(-c3cccc(NC(=O)c4ccc(Cl)c(Cl)c4)c3)cc2-c2ccncc2)cc1Cl | 75.3%
42 | Cc1c(Cl)cccc1NC(=O)c1sc2nc3c(cc2c1N)C(=O)CCC3 | 43.7%
43 | COc1cc(/C=C/C(=O)c2ccc(Cl)cc2)ccc1OS(=O)(=O)c1ccc(C)cc1 | 106%
44 | O=C(N/N=C/c1cc2ccccc2c2ccccc12)c1cc(O)c(O)c(O)c1 | 55.6%
45 | COc1ccc(-c2nn(-c3cccc(NC(=O)c4ccc(N5CCOCC5)c(C(F)(F)F)c4)c3)cc2-c2ccncc2)cc1Cl | 72.3%

Row | SMILES | growth
46 | COc1ccc(-c2cc(/C=C/C(=O)c3cc(OC)c(OC)c(OC)c3)[nH]n2)cc1OC | -66.8% (active)
47 | CC1=C(N2CCOCC2)C(N2CCOCC2)=C(C)C(=O)C1=O | 106%
48 | Cc1ccc(C)c(C(O)(c2cc(C)ccc2C)C2(O)CCCCC2)c1 | 105%
49 | COc1ccc(-c2nn(-c3cccc(NC(=O)c4ccc5c(c4)OCCO5)c3)cc2-c2ccncc2)cc1Cl | 38.3%
50 | Cc1ncc(-c2ccoc2)c(NC2CCCCCC2)n1 | 128%
51 | O=S(=O)(NCCNc1nccc(-c2c(-c3ccc(F)cc3)nc3sccn23)n1)c1ccc2ccccc2c1 | 93%
52 | COc1ccc2c(c1)nc(N)c1c3cccnc3cn21 | 62.6%
53 | O=C(Nc1cccc(-n2cc(-c3ccncc3)c(-c3ccc(O)c(Cl)c3)n2)c1)c1ccc(Cl)c(Cl)c1 | 47.6%
54 | CCN1CCCC1CNC(=O)c1ncc(-c2ccc(C(F)(F)F)cc2)c(NC2CCCCCC2)n1 (centres undefined) | 81.5%
55 | Clc1ccc(-c2cn(-c3ccccc3)c(-c3ccccc3)n2)c(Cl)c1 | 6.05% (active)
56 | CCCCCCCCCCCCCCCC(=O)OC1[C@@H](OC(=O)CCCCCCCCCCCCCCC)[C@@H](C(=O)N[C@@H](CCCCN)C(=O)OC)O[C@H]1n1cnc2c(=O)[nH]c(NC(=O)C(C)C)nc21 (some centres undefined) | 113%
57 | O=c1oc2cc(OS(=O)(=O)c3ccccc3)ccc2c2c1CCCCC2 | 73.2%
58 | O=C1Nc2ccccc2C1=NC1CCCCC1 | 115%
59 | O=C(Nc1cccc(-n2cc(-c3ccncc3)c(-c3ccc(O)c(Cl)c3)n2)c1)c1ccc(N2CCOCC2)c(C(F)(F)F)c1 | 49.7%
60 | O=C(Nc1ccc(OS(=O)(=O)c2ccccc2)cc1)C12CC3CC(CC(C3)C1)C2 | 75%
61 | O=C(Nc1cccc(-n2cc(-c3ccncc3)c(-c3ccc(O)c(Cl)c3)n2)c1)c1cc(C(F)(F)F)cc(C(F)(F)F)c1 | 70.8%
62 | CCCC#CCN(CC)CC | 108%
63 | Cc1ccc(S(=O)(=O)OCCN(CCOS(=O)(=O)c2ccc(C)cc2)c2c[nH]c(=O)[nH]c2=O)cc1 | 102%
64 | CCOC(=O)C(NC(=O)C(Cl)Cl)C(O)c1ccccc1 (centres undefined) | 144%
